# Source: PubChem BioAssay
# Calls of active or inactive are those of the source.
# How the values were obtained:
# Albumin (Bos taurus) = Albumin (Bos taurus) (UniProt P02769); assay: compounds binding labelled BSA control protein – biochemical, small-molecule microarray, Alexa647 label, 635/667 nm fluorescence, artefact control for SMM control protein annotation, profiling panel (AID 1118); conditions: BSA-A647 binding, fluorescence 635 nm, higher = more signal;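 further: score merges 667 nm emission intensity and signal-to-noise per printed compound spot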
# Chain of Albumin (Bos taurus) (P02769 whole entry, looked up): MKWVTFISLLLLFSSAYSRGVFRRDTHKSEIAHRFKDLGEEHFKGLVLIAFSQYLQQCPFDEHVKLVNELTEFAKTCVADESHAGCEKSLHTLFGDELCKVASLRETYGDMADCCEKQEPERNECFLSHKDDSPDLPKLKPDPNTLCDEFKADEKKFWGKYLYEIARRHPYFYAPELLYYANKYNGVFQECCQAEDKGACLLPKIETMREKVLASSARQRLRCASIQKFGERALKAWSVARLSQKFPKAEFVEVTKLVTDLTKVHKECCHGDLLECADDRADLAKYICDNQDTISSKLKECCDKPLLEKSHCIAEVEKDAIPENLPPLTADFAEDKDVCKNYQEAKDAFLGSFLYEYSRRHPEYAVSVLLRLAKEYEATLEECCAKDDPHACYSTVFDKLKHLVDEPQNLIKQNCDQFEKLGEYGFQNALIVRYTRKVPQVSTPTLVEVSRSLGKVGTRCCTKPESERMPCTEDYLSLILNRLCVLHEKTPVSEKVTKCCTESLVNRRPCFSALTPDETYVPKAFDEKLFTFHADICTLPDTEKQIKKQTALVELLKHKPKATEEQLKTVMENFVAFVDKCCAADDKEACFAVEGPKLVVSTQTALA
# [1] = probe aXIP binding to arrayed compounds – biochemical, NeuroSMM set, 635/667 nm fluorescence, primary screen (AID 1119); conditions: small-molecule microarray, higher = more signal, called active from +8 up or from −8 down;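 further: probe is the protein aXip251-270 applied at 1 µg/mL to compound-printed slides; binding of probe to printed compounds measured as 667 nm fluorescence plus signal to noise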
# [2] = probe aNOTCH3 binding on compound microarray – biochemical, small-molecule microarray, 635/667 nm fluorescence, primary screen (AID 1120); conditions: higher = more signal;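 further: probe is a biotin-tagged antibody raised against NOTCH3 rather than NOTCH3 protein; score merges spot fluorescence near 667 nm with spot signal to noise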
# [3] = probe aNOTCH2 binding on compound microarray – biochemical, small-molecule microarray, 635/667 nm fluorescence, primary screen (AID 1121); conditions: higher = more signal;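 further: score merges feature fluorescence read at 667 nm with its signal to noise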
# [4] = target: Carbonic anhydrase 2 (Homo sapiens) (UniProt P00918); assay: compounds binding carbonic anhydrase 2 – biochemical, small-molecule microarray, Alexa647-labelled CAII, profiling panel (AID 1122); conditions: CAII-A647 binding fluorescence, higher = more signal
# [5] = COS7 lysate on small-molecule microarray, probe aHis, 635 nm (AID 1123); conditions: COS7 cell lysate, fluorescence, higher = more signal;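 further: z-score combines 667nm fluorescence intensity with signal-to-noise per printed compound spot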
# [6] = probe aLAP1 signal on lysate-treated microarray – cell lysate, small-molecule microarray, COS7 lysate, primary screen (AID 1124); conditions: probe aLAP1, fluorescence, higher = more signal;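 further: lysate comes from COS7 cells expressing LAP1 and is applied at 0.3 µg/mL; score merges spot fluorescence near 667 nm with signal-to-noise over triplicate slides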
# Sam68 (KHDRBS1) = assay: compounds binding KHDRBS1 protein – biochemical, small-molecule microarray, 635 nm fluorescence, primary screen (AID 1125); conditions: higher = more signal;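 further: score merges 667 nm channel intensity with signal to noise over triplicate slides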
# [7] = tested on: Chordin-like protein 2 (CHRDL2); assay: compounds binding chordin-like 2 – biochemical, small-molecule microarray, 635 nm fluorescence, primary screen (AID 1126); conditions: fluorescence 635 nm, higher = more signal;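 further: printed compound slides probed with Chrdl2 protein at 4 µg/mL for 1 h at 4 C; score merges 667 nm emission intensity with signal to noise over three replicate slides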
# [8] = target: Concanavalin-A (Canavalia ensiformis) (UniProt P02866); assay: compounds binding concanavalin A lectin – biochemical, small-molecule microarray, Alexa647 label, 635 nm, artefact control for SMM control protein annotation, primary screen (AID 1127); conditions: ConA-A647 binding fluorescence, higher = more signal;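 further: z combines 667 nm emission intensity with signal-to-noise across three replicate slides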
# Chain of Concanavalin-A (Canavalia ensiformis) (P02866 whole entry, looked up): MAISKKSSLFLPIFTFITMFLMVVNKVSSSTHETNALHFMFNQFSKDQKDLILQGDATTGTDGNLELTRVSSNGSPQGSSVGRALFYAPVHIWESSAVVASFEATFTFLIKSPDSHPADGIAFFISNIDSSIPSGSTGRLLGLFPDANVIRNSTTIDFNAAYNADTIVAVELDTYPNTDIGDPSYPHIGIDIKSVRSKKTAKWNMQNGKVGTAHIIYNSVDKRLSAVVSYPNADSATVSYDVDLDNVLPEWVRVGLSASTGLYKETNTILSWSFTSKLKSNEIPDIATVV
# [9] = compounds binding Alexa647 anti-His antibody – biochemical, small-molecule microarray, 635 nm fluorescence, artefact control for SMM control protein annotation, primary screen (AID 1128); conditions: higher = more signal;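 further: score merges feature fluorescence with signal-to-noise for each printed compound spot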
# [10] = tested on: Human papillomavirus type 1a E7 protein (residues 1-88); assay: HPV1a E7 small-molecule binders, primary screen, biochemical, small-molecule microarray, residues 1-88, 635 nm (AID 1129); conditions: small-molecule microarray binding, fluorescence 635 nm; higher = more signal
# [11] = target: Focal adhesion kinase 1 (Homo sapiens) (UniProt Q05397); assay: PTK2 protein binding on printed compound slides – biochemical, small-molecule microarray, 635/667 nm fluorescence, BSA, DTT, primary screen (AID 1130); conditions: 635 nm fluorescence, higher = more signal;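 further: composite of spot emission at 667 nm and signal to noise over triplicate slides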
# Chain of Focal adhesion kinase 1 (Homo sapiens) (Q05397 whole entry, looked up): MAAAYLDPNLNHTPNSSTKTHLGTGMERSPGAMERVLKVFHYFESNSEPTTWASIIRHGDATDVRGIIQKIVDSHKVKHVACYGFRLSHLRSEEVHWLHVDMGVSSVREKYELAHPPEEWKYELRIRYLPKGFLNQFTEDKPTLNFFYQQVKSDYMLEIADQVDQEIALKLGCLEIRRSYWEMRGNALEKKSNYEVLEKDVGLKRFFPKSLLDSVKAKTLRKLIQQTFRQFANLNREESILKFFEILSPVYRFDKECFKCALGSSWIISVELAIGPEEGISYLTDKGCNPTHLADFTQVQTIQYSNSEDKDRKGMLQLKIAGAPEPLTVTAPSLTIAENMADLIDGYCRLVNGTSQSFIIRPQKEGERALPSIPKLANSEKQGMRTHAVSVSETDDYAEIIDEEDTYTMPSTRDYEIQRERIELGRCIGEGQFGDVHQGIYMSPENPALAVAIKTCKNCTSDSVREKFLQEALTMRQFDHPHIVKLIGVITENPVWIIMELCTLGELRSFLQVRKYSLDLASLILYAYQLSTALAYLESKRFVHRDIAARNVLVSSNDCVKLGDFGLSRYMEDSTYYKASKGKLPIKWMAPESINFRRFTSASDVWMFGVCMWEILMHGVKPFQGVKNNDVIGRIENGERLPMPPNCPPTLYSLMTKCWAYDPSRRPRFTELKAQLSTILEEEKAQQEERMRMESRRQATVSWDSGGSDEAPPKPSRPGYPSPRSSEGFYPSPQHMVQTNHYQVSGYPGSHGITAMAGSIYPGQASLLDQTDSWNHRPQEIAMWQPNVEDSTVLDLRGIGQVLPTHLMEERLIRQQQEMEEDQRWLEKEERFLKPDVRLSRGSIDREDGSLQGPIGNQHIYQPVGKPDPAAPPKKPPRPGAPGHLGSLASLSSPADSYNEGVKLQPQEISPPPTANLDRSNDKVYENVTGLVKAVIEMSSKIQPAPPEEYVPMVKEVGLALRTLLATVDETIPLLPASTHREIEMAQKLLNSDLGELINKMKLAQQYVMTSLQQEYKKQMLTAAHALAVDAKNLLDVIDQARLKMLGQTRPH
# [12] = tested on: Fibrinogen (Alexa647-labelled); assay: Alexa647-fibrinogen binding to printed small molecules – biochemical, small-molecule microarray, 635/667 nm fluorescence, artefact control for SMM control-protein annotation, profiling panel (AID 1131); conditions: fibrinogen-A647 binding fluorescence, higher = more signal;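 further: z-score merges 667 nm fluorescence with per-spot signal-to-noise over triplicate slides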
# [13] = target: Follistatin (Homo sapiens) (UniProt P19883); assay: FST protein binding to printed compounds – biochemical, small-molecule microarray, 635/667 nm fluorescence, primary screen (AID 1132); conditions: 635 nm fluorescence, higher = more signal
# Chain of Follistatin (Homo sapiens) (P19883 whole entry, looked up): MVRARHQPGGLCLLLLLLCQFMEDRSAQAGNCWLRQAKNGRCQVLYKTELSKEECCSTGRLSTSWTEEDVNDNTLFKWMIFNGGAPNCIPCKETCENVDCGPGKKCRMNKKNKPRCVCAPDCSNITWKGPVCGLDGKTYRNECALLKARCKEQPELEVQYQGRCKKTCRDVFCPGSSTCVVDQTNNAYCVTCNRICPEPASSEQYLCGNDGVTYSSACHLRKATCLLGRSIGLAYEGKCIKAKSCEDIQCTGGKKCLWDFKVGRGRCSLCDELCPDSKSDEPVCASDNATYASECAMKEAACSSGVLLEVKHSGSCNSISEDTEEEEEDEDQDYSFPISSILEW
# [14] = target: Fibroblast growth factor 2 (Homo sapiens) (UniProt P09038); assay: basic fibroblast growth factor binding to printed compounds – biochemical, small-molecule microarray, 635/667 nm fluorescence, primary screen (AID 1133); conditions: FGF2, fluorescence 635/667, higher = more signal
# Chain of Fibroblast growth factor 2 (Homo sapiens) (P09038 whole entry, looked up): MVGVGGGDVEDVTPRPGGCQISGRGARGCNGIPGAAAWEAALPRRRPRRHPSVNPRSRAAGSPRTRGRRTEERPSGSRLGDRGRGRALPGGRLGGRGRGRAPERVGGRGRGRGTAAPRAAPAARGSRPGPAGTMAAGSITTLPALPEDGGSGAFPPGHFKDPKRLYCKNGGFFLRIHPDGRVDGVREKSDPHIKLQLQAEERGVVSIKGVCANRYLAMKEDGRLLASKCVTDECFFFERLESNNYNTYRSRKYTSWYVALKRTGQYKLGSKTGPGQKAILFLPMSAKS
# [15] = JC-1 mitochondrial potential readout, lung cancer cells – cell-based, A549, JC-1 fluorescence, basal, 24 h, 100 nL, profiling panel (AID 1138); conditions: higher = more signal;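 further: A549 lung adenocarcinoma cells under basal conditions with no added stimulus; test concentration not given here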
# Lefty1 = Lefty1 protein binding to printed compounds – biochemical, small-molecule microarray, 635/667 nm fluorescence, primary screen (AID 1139); conditions: fluorescence 635/667, higher = more signal
# [16] = tested on: wheat germ agglutinin (Triticum aestivum), Alexa647-labelled; assay: Alexa647-WGA lectin binding to printed small molecules – biochemical, small-molecule microarray, 635/667 nm fluorescence, artefact control for SMM control-protein annotation, profiling panel (AID 1140); conditions: WGA-A647 binding, 635 nm fluorescence, higher = more signal;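 further: score merges 667 nm feature emission with signal to noise over triplicate slides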
# [17] = target: Luciferin 4-monooxygenase (Photinus pyralis) (UniProt P08659); assay: inhibition of purified Photinus pyralis luciferase – biochemical, luminescence, purified enzyme, 2006 set, primary screen (AID 1141); conditions: purified firefly luciferase, SteadyGlo luminescence, 30 min; higher = more signal, called active from +8 up or from −8 down;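 further: cell-free assay with purified firefly luciferase at 100 ng per well in PBS; test concentration not given here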
# Chain of Luciferin 4-monooxygenase (Photinus pyralis) (P08659 whole entry, looked up): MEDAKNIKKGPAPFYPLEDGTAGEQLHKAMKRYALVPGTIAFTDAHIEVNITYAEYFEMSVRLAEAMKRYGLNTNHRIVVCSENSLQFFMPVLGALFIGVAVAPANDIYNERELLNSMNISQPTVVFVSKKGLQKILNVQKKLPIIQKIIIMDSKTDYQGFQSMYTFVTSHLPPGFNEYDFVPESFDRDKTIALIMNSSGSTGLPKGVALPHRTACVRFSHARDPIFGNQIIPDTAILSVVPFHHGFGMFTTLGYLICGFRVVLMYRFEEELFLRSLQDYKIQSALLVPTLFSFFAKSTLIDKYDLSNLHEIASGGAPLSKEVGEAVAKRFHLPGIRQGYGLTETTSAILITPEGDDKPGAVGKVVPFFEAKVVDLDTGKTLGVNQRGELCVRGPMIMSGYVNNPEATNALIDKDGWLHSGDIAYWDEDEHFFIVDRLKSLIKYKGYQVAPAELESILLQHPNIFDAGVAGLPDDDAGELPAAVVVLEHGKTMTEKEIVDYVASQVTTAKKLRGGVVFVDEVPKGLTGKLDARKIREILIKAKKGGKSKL
SMILES,composite z-score (Albumin (Bos taurus)),composite Z-score [1],composite z-score [2],composite z-score [3],composite z-score [4],composite z-score [5],composite z-score [6],composite z-score (Sam68 (KHDRBS1)),composite z-score [7],composite z-score [8],composite z-score [9],composite z-score [10],composite z-score [11],composite z-score [12],composite z-score [13],composite z-score [14],z-score [15],composite z-score (Lefty1),composite z-score [16],z-score [17]
CO[C@@H]1COC(=O)[C@@H]2CCCN2C(=O)[C@@H](C)COC(=O)CCC[C@H]1C,0.379,0.305 (inactive),0.109,-0.16,-0.126,0.0072,0.557,1.27,0.438,-0.0031,0.176,0.0997,0.154,0.482,0.529,0.264,-0.601,0.486,0.2,0.173 (inactive)
CCN(CC)CC(O)CN1CCCCc2nc(C)c(C)cc21 (stereo not given),0.401,-0.336 (inactive),0.0026,-0.195,0.367,0.243,-0.072,0.334,0.468,0.363,1,0.546,-0.0492,0.0982,0.355,0.639,1.09,0.516,0.944,-1.12 (inactive)
CCN1C(=O)[C@H]2[C@H]3[C@H](O)[C@H](O)CC(=NOCC[C@@H]4C=C[C@H](OC(C)=O)[C@@H](COC(C)=O)O4)[C@@H]3CC[C@H]2C1=O,0.541,0.501 (inactive),-0.149,-0.12,0.385,0.305,0.256,0.214,0.63,0.544,0.535,0.311,0.39,0.936,0.472,0.419,-0.812,0.298,0.97,0.838 (inactive)
CCOC(=O)[C@H](Cc1ccccc1)NC(=O)CCC1CC(OC(=O)NCc2ccc3c(c2)OCO3)CC2(CCCC(COC(=O)NCCc3ccc(Cl)cc3)O2)O1 (stereo not given in full),0.581,0.264 (inactive),0.0591,-0.125,0.151,0.454,0.0158,1.3,0.43,0.814,0.0231,0.908,0.762,0.755,0.749,0.303,0.05,1.03,0.335,-0.144 (inactive)
C[C@H]1CC[C@H]2C(=O)N[C@H](Cc3ccccc3)C(=O)N2[C@@H]1c1ccccc1,-0.456,0.418 (inactive),-0.177,-0.0811,-0.0975,-0.227,-0.306,-0.824,0.678,-0.126,-0.106,-0.138,0.128,-0.0797,0.187,0.831,0.514,0.426,-0.112,-0.854 (inactive)
CC(C)=CCCC(C)=CCON=C1C[C@@H](O)[C@@H](O)[C@@H]2[C@@H]3C(=O)N(Cc4ccc5c(c4)OCO5)C(=O)[C@@H]3CC[C@@H]12,0.653,0.74 (inactive),0.0827,-0.0811,0.495,1.29,0.237,1.31,1.19,0.959,1.05,1.14,0.597,0.558,1.18,0.414,-0.286,0.709,0.574,0.696 (inactive)
COC(=O)CC=C[C@@H](C)[C@@H](C=NOC(C)CN1CCCCc2nc(C)c(C)cc21)NS(=O)(=O)c1ccc(C)cc1 (stereo not given in full),-0.636,-0.292 (inactive),0.0949,-0.19,-0.277,-0.065,0.0618,0.0692,1.17,-0.135,0.0454,0.156,0.0646,-0.207,0.927,0.601,-0.297,0.417,0.0721,0.183 (inactive)
CC(=O)OC[C@H]1O[C@H](CC=NOC(C)CN2CCCc3nc(C)c(C)cc32)C=C[C@@H]1OC(C)=O (stereo not given in full),-0.0846,1.01 (inactive),0.0591,0.0032,0.0124,0.0855,0.53,1.2,1.15,-0.152,1.42,0.507,0.246,0.145,0.803,0.684,-0.221,0.947,-0.0862,0.767 (inactive)
CCOC(=O)[C@H](Cc1ccccc1)NC(=O)CCC1CC(OC(=O)NCc2cccc3ccccc23)CC2(CCCC(COC(=O)NCCOc3ccccc3)O2)O1 (stereo not given in full),0.0423,0.19 (inactive),-0.16,-0.0859,0.391,1.05,0.132,1.24,0.439,1.12,1.39,1.01,0.227,0.725,0.485,0.279,-0.16,0.573,0.268,1.13 (inactive)
CC(=O)OC[C@H]1O[C@@H](ON=C(C)CCN2CCCCc3nc(C)c(C)cc32)[C@H](OC(C)=O)[C@@H](OC(C)=O)[C@@H]1OC(C)=O,0.536,-0.288 (inactive),0.0282,-0.115,0.163,0.773,-0.0796,1.29,1.27,0.289,0.914,0.329,-0.0665,0.736,0.89,1.14,-0.66,1.17,0.162,0.949 (inactive)
CCOC(=O)[C@H](CC(C)C)NC(=O)CCC1CC(OC(=O)NCCc2ccc(F)cc2)CC2(CCCC(COC(=O)NCCCN3CCCC3=O)O2)O1 (stereo not given in full),0.353,0.0886 (inactive),-0.179,-0.0839,0.325,0.619,0.16,0.883,0.473,0.0423,0.969,0.635,0.0501,0.958,1.25,0.304,-0.114,0.766,0.205,0.564 (inactive)
